Most compounds without a hit are left out; they make up all but 2.8% or so of the library.
Platelet DG rel: platelet dense granule release activity; hit rate 0.22% among 300,000; inhibition, %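 (compounds screened at 7.5 µM in platelet-rich plasma)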; AID 1663; human platelet-rich plasma, SFLLRN dense granule ATP release, luminescence;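 active = mean replicate score, as percent of positive control, at or above 50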
PolyA inhibitor: inhibitors of polyadenylation in S. cerevisiae | S. cerevisiae SKY197-pL101 polyadenylation reporter, beta-gal luminescence; efflux-impaired pdr1/pdr3 knockout yeast; score 100 = 6 SD above DMSO | activity score, % at 12 µM | hit rate 0.02% among 300,000;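 active = lowest replicate activity score at least 50, where 100 means six control SD above control mean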;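 note: yeast exposed to compound for 9 h at 30 °C; higher score means more reporter readthrough which indicates perturbed polyadenylation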
AHR activator: activators of human aryl hydrocarbon receptor | activation, % at 5 µM | hit rate 2.5% among 320,000 | P35869 | AID 2796 | AHR-responsive luciferase reporter cells, luminescence; in the data active = activation above about 47%;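 note: 0% = vehicle wells and 100% = reference agonist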
p-CIP stab down: lowers stability of the mouse p/CIP coactivator protein | Q05BA5 | F442A p/CIP-EGFP cells, EGFP fluorescence, 16 h | decrease of EGFP signal, % at 10 µM | hit rate 0.01% among 290,000 | AID 1984;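 active = EGFP signal decrease of at least 30% at 10 µM or well 3 SD below plate mean, unless failing retest; inactive = the rest, including hits failing retest or dose response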
HIF activator: HIF pathway transcriptional activation; U2OS HRE-luciferase reporter, luminescence; normalized: DMSO 0%, desferrioxamine 100%; activation, % at 7.5 µM (by protocol); hit rate 0.32% among 300,000; AID 1910;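 active = mean activation of at least 10% of the iron chelator positive control signal, with at least half of replicates also reaching 10%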
Starred values were filed as active, the others as inactive.

Results for COc1ccccc1-n1cc(-c2ccc(Cl)cc2)[nH]c1=O ?
Platelet DG rel: 105*; PolyA inhibitor: 2; AHR activator: 33; p-CIP stab down: -6; HIF activator: 0

Results for O=C(NNC(=O)C(O)(c1ccccc1)c1ccccc1)C1CC1 ?
Platelet DG rel: -30; PolyA inhibitor: -1; AHR activator: -1; p-CIP stab down: 9; HIF activator: 31*

What do the screens show for `O=C(COC(=O)c1ccccc1Nc1cccc(C(F)(F)F)c1)NCc1ccco1`?
Platelet DG rel: 0; PolyA inhibitor: 1; AHR activator: -1; p-CIP stab down: -10; HIF activator: 1

How did CCOc1ccccc1NC(=O)CSc1ccc2nnc(-c3cccnc3)n2n1 do in these assays?
Platelet DG rel: -21; PolyA inhibitor: 9; AHR activator: 25; p-CIP stab down: 0; HIF activator: -1

How did O=C1CN(C(=S)NC(=O)c2ccccc2[N+](=O)[O-])CCN1 do in these assays?
Platelet DG rel: 9; PolyA inhibitor: 1; AHR activator: -3; p-CIP stab down: 3; HIF activator: 0

Results for CC(NC(=O)/C(C#N)=C/c1ccc(N2CCOCC2)cc1)c1ccccc1 (centres undefined) ?
Platelet DG rel: 3; PolyA inhibitor: -5; AHR activator: 47*; p-CIP stab down: -6; HIF activator: -1

What do the screens show for `C/C(=N\OCc1nc2ccccc2c(=O)n1/N=C/c1cc([N+](=O)[O-])ccc1O)c1ccccc1`?
Platelet DG rel: 2; PolyA inhibitor: -20; AHR activator: 36; p-CIP stab down: -3; HIF activator: 10*

Results for O=C(Cc1ccccc1Cl)NCCCn1ccnc1 ?
Platelet DG rel: 1; PolyA inhibitor: 39; AHR activator: 6; p-CIP stab down: 5

Results for COc1cc2c(cc1OC)/C(=C/c1ccc(Cl)cc1)C(=O)OC2 ?
Platelet DG rel: 17; PolyA inhibitor: -47; AHR activator: 59*; p-CIP stab down: -6; HIF activator: 0

What do the screens show for `CCc1nc(SCc2cccnc2)c2c(=O)n(C)c(=O)n(C)c2n1`?
Platelet DG rel: -2; PolyA inhibitor: 1; AHR activator: 48*; p-CIP stab down: 5; HIF activator: 0

Results for Cc1ccc(CNC(=O)C(=O)NCC2OCCN2S(=O)(=O)c2ccc(Br)cc2)cc1 (centres undefined) ?
Platelet DG rel: -5; PolyA inhibitor: -1; AHR activator: 0; p-CIP stab down: -8; HIF activator: 0

Results for COc1ccc2[nH]c(N=Nc3ccccc3C)c(O)c2c1 ?
Platelet DG rel: 13; PolyA inhibitor: -9; AHR activator: 65*; p-CIP stab down: -2; HIF activator: -1

Results for CCOC(=O)N1CCC(NS(=O)(=O)c2ccc(C#N)cc2)CC1 ?
Platelet DG rel: 2; PolyA inhibitor: 18; AHR activator: -2; p-CIP stab down: -4; HIF activator: 0

Results for COC(=O)CNc1c(-c2ccccn2)nc2ccc(Br)cn12 ?
Platelet DG rel: 33; PolyA inhibitor: -14; AHR activator: 62*; p-CIP stab down: -14; HIF activator: 3

What do the screens show for `CC(=O)c1cccc(NC(=O)CCc2nc3sc4c(c3c(=O)[nH]2)CCCC4)c1`?
Platelet DG rel: 3; PolyA inhibitor: 4; AHR activator: 7; HIF activator: -1

How did CC1=NN(C(N)=S)C(=O)C1N=Nc1ccccc1O (centres undefined) do in these assays?
Platelet DG rel: -4; PolyA inhibitor: -2; AHR activator: 47*; p-CIP stab down: 6; HIF activator: -19

What do the screens show for `COc1ccc(-c2csc(NC(C)c3nc4cc(Cl)c(Cl)cc4n3CCOCCO)n2)cc1` (centres undefined)?
Platelet DG rel: -4; PolyA inhibitor: 10; AHR activator: 12; HIF activator: 0

Results for Cc1cc(NCCCn2ccnc2)n2nc(-c3ccc(F)cc3)cc2n1 ?
Platelet DG rel: 6; PolyA inhibitor: 12; AHR activator: 47; p-CIP stab down: 17; HIF activator: 1

Results for COc1ccc(-c2cccc(NC(=O)COc3ccc(Cl)cc3)c2)nn1 ?
Platelet DG rel: 10; PolyA inhibitor: 81*; AHR activator: 5; p-CIP stab down: 4; HIF activator: 1

How did CCOC(=O)c1c(C)c(-c2ccccc2)n(CC(=O)N2CCCC2)c1C do in these assays?
Platelet DG rel: 56*; PolyA inhibitor: 2; AHR activator: 2; p-CIP stab down: 4; HIF activator: 0

Results for COc1ccccc1OCC(=O)Nc1nc(C)c(C)s1 ?
Platelet DG rel: 12; PolyA inhibitor: -3; AHR activator: 9; p-CIP stab down: -4; HIF activator: 2

Source: PubChem BioAssay (several laboratories)
